# In PubChem BioAssay AID1259374 (The Scripps Research Institute Molecular Screening Center, 2018):
# About 5,900 (0.91%) of roughly 650,000 compounds were called active. The sample as a whole holds a higher share of actives than the screen did. Unmarked numbers belong to inactive results. No stated cut-off is given here; in the data, active means inhibition above about 50%; inactive means the rest.
# Target: Microphthalmia-associated transcription factor (Homo sapiens) (UniProt O75030)
# Test: MITF inhibitors, primary screen, biochemical, AlphaScreen, human (AID 1259374);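 further: 0% = vehicle wells with protein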
# Details: AlphaScreen MITF homodimerization, bead proximity signal; at 2.6 µM; stronger effect = higher value
# Microphthalmia-associated transcription factor (Homo sapiens), sequence (O75030 whole entry, looked up): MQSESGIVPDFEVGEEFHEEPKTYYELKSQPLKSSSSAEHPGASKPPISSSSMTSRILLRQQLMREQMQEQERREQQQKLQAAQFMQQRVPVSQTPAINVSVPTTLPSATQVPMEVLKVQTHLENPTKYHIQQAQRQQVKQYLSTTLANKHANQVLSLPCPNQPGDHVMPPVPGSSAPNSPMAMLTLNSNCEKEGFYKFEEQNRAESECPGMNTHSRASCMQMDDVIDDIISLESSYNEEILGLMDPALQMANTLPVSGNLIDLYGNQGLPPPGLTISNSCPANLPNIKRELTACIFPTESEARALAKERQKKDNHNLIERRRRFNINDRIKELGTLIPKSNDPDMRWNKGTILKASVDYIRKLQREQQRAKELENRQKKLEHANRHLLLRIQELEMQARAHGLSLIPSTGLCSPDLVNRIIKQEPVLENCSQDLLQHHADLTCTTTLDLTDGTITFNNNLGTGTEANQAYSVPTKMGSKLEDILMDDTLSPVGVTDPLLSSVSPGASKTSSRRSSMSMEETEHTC
row,Structure (SMILES),inhibition
1,COc1ccc(C(=O)N2CCN(Cc3ccccc3C(F)(F)F)CC2)cc1OC,83.3% (active)
2,Oc1c(C(Nc2ccccn2)c2cccnc2)ccc2cccnc12 (centres undefined),58.1% (active)
3,COc1ccc(/C=C/C(=O)OCCN2CCOCC2)cc1,12.6%
4,C=CCn1c(C)cc(-c2csc(NC(=O)c3ccc([N+](=O)[O-])s3)n2)c1C,5.62%
5,COc1ccc(O)c(/C=N/NC(=O)c2ccc(NC(C)=O)cc2)c1,17.1%
6,Cc1c(C(=O)Nc2ccc(F)cc2)sc2ncnc(N3CCc4ccccc4C3)c12,-2.5%
7,CS(=O)(=O)Nc1ccc(C(=O)Nc2ccc(Br)c(Cl)c2)cc1,11.7%
8,Cc1cc(C)cc(N(CC(=O)NC2CCCC2)C(=O)CCC(=O)Nc2cc(C)on2)c1,5.39%
9,CC(=O)Oc1ccc(C(=O)N2CCN(Cc3ccc4c(c3)OCO4)CC2)cc1,-6.96%
10,CSc1cccc(NC(=O)C2C3C=CC4(O3)C2C(=O)N(C2CCCC(C)C2C)C4C(=O)NC2CCCCC2)c1 (centres undefined),-2.61%
11,CCOC(=O)c1ccc2c(c1)nc(C(C)C)n2CC,29.7%
12,Cc1ccc(C(=O)N/N=C\c2ccc(-c3ccc(Br)cc3)o2)cn1,8.68%
13,CCOc1ccc2[nH]c(=O)c(CN(CCO)C(=O)c3ccco3)cc2c1,6.48%
14,Cc1ccc(C(c2cc(Cl)c3cccnc3c2O)N2CCN(c3ccccn3)CC2)cc1 (centres undefined),-1.76%
15,Cn1c(=NC(=O)COc2ccccc2)sc2cc(S(C)(=O)=O)ccc21,52.2% (active)
16,CC(=O)NC(CC(C)C)C(=O)NC(C(=O)OCc1ccccc1)C(C)C (centres undefined),11.1%
17,CCS(=O)(=O)N1CCC(c2nnc(C3CC3)s2)CC1,1.6%
18,COc1cc(C2C3=C(Nc4[nH]c(=O)[nH]c(=O)c42)C(=O)CC(C)(C)C3)ccc1O (centres undefined),-4.39%
19,COc1ccccc1NC(=O)CN1C(=O)C2CC=C(Cl)CC2C1=O (centres undefined),2.72%
20,COC(=O)CCS(=O)(=O)c1ccc(C(=O)O)cc1N,-6.29%
21,COc1ccccc1CN1CCN(c2ccccn2)CC1,45.1%
22,CCOC(=O)C1C2C=CC3(CN(c4ccc(C)cc4)C(=O)C13)O2 (centres undefined),0.13%
23,CC(=O)Nc1cccc(NC(=O)Cn2cnc3c(nnn3Cc3ccccc3F)c2=O)c1,11.8%
24,CN1CCN(CC(O)COc2ccc3ccccc3c2)CC1 (centres undefined),18.6%

row,Structure (SMILES),inhibition
1,COc1cc(C=O)ccc1OCC(=O)c1ccc(C)c(C)c1,11.1%
2,O=C(Nc1ccc2nsnc2c1NC(=O)c1ccc2nsnc2c1)c1ccc2nsnc2c1,1.05%
3,O=C1N[C@H](Cc2ccc(O)cc2)C(=O)N2CCN(C(=O)c3ccccc3Cl)C[C@H]12,-6.27%
4,NS(=O)(=O)c1ccc(NSc2ccccc2[N+](=O)[O-])cc1,13.8%
5,CCOc1cc(CN2CCN(Cc3cccc(OC)c3)C(CCO)C2)ccc1O (centres undefined),-2.92%
6,Cc1cc2nc(N3CCCN(Cc4cccnc4)CC3)nc(C)c2cc1C,6.51%
7,O=c1[nH]nc(SCc2ccc(Cl)cc2)c(=O)[nH]1,4.19%
8,COc1ccc(COCC(O)CNCC(C)(C)CN(C)C)cc1OC (centres undefined),69.4% (active)
9,CC(C)c1c(O)nc(SCC(=O)NC(C)(C)C)[nH]c1=O,9.94%
10,Cc1ccc(-c2c(C(=O)Nc3cccc(O)c3)oc(=O)c3ccccc23)cc1,26.8%
11,CC1CCN(C(=O)CSc2nc3c(c(=O)n2CCc2ccccc2)SCC3)CC1,-10.8%
12,CCCn1c(C)cc(-c2csc(NC(=O)Cc3ccsc3)n2)c1C,73.1% (active)
13,O=C(O)C1CSC(c2cccc(I)c2)N1 (centres undefined),10%
14,CC(=O)c1cccc(-c2ncc(C)c(N)n2)c1,0.72%
15,N#CC1=C(SCC(=O)Nc2cccc(F)c2)NC(=O)CC1c1ccccc1F (centres undefined),3.64%
16,COc1ccccc1/C=C(/C#N)c1nc2ccccc2[nH]1,11.1%
17,CCCCC(=O)NCc1ccc(F)cc1,56.8% (active)
18,OCCN1CCN(C(c2ccc(F)cc2)c2ccc3cccnc3c2O)CC1 (centres undefined),50.6% (active)
19,CSc1ccc(CN2CCN(S(=O)(=O)c3ccc([N+](=O)[O-])cc3)CC2)cc1,53.2% (active)
20,C[C@@H]1CN(Cc2nnnn2CC(=O)N2CCc3ccccc3C2)C[C@H](C)O1,12.1%
21,COCCn1nnnc1C(c1cccnc1)N1CCN(c2ccccc2OC)CC1 (centres undefined),-7.29%
22,Cc1c(C(C)NC(=O)c2csc(C(C)C)n2)cnn1-c1ccccn1 (centres undefined),1.61%
23,O=C1N[C@H](CO)C(=O)N2CCN(Cc3cccc(F)c3)C[C@H]12,10.2%
24,CCN1CCN(CC(=O)c2cc(OC)c(OC)c(OC)c2)CC1,6.5%

row,Structure (SMILES),inhibition
1,CC[C@@H]1NC(=O)[C@H]2CN(C(=O)c3cccs3)CCN2C1=O,14.5%
2,COc1cc(OC)c(OC)cc1CN1CCN(Cc2ccc(F)cc2)CC1,64% (active)
3,Fc1cccc(Cl)c1Cn1nnc(-c2ccncc2)n1,74% (active)
4,O=C(COc1ccccc1)NCc1cccnc1,-5.7%
5,O=C(O)CCC(=O)Nc1ccc([N+](=O)[O-])cc1,-7.16%
6,COc1cc(N2CCOCC2)ccc1Nc1cc(Nc2ccccc2-n2cccn2)c(C(F)(F)F)cn1,57.2% (active)
7,Cc1cc(C(C)(C)C)ccc1OCCOCCNCCN,5.37%
8,CC1(C)CC(=O)C2=C(C1)N(c1cccc(Cl)c1Cl)C1=C(C(=O)CC(C)(C)C1)C2c1ccc(F)c(Br)c1,-2.02%
9,COC(=O)c1sc2nc(C)[nH]c(=O)c2c1C,-2%
10,COc1ccccc1NC1=C/C(=N/S(=O)(=O)c2ccc(F)cc2)c2ccccc2C1=O,67.4% (active)
11,Nc1nccc(-c2ccc3nc(C4COc5ccc(Br)cc5C4)[nH]c3c2)n1 (centres undefined),8.16%
12,CC(=O)NC1(c2ccccc2)CCN(C(=O)N(c2ccccc2)c2ccccc2)CC1,-5.46%
13,CC(C)CO/N=C1\C[C@@H](O)[C@@H](O)[C@@H]2[C@@H]3C(=O)N([C@@H](C)c4ccccc4)C(=O)[C@@H]3CC[C@@H]12,114% (active)
14,C1=CC2CC1CC2CN1CCN(Cc2c[nH]c3ccccc23)CC1 (centres undefined),64.4% (active)
15,COc1cccc(/C=N/NC(=O)COc2cccc(Cl)c2)c1,1.05%
16,CCOc1ccc(CN2CCCN(C)CC2)cc1,60.4% (active)
17,COc1ccccc1C(=O)NCC(c1ccc2c(c1)CCCN2C)N1CCOCC1 (centres undefined),-1.79%
18,CCN1CCN(CC(O)COc2cccc(C(=O)OC)c2)CC1 (centres undefined),53.1% (active)
19,CSc1ncc(/C=C2/C(=O)NC(=O)N(c3ccccc3)C2=O)cn1,0.31%
20,CCOc1cc(CN2CCC(C(=O)NCCc3ccccc3)CC2)ccc1O,-1.67%
21,CN(C)CCCN(CCCN(C)C)Cc1ccc([N+](=O)[O-])cc1,37.3%
22,CC(NC(=O)CN(C)S(=O)(=O)c1cccs1)c1ccccc1 (centres undefined),-11.7%
23,O=C(N/N=C/c1ccccc1Cl)C(=O)N/N=C/c1ccccc1Cl,17.2%
24,c1ccc(CC2CCN(c3nc4ccccc4n4cnnc34)CC2)cc1,-0.95%

row,Structure (SMILES),inhibition
1,CC(C)(C)c1ccc(OCCCCNCCO)cc1,-8.77%
2,O=C1NC(c2c(F)cccc2Cl)C(C(=O)c2cccs2)C(O)(C(F)(F)F)N1 (centres undefined),-3.71%
3,Cc1nc(NC2CC2)cc(-c2ccc(F)cc2)n1,52.6% (active)
4,O=[N+]([O-])c1ccccc1CN1CCN(Cc2ccccc2C(F)(F)F)CC1,67.3% (active)
5,CCN(CC)S(=O)(=O)c1ccc(-c2csc(N3N=C(c4cccc([N+](=O)[O-])c4)CC3c3ccc(F)cc3)n2)cc1 (centres undefined),3.98%
6,Cc1ccc(OCCCNC2CCCC2)c(I)c1,29.7%
7,Cc1c(C(=O)c2ccccc2)oc2ccc(NC(=O)C(C)C)cc12,-6.05%
8,COc1ccc(C(=O)N2CCN(Cc3cccc(OC)c3)CC2)cc1,45.7%
9,CC1CCC2C(=O)N(c3ccc(I)cc3)C(=O)C2C1 (centres undefined),51.1% (active)
10,Clc1cccc(CN2CCN(C3CCN(Cc4ccccc4)CC3)CC2)c1,23.2%
11,O=C(/C=C/c1ccc([N+](=O)[O-])cc1)NCCSC1CCCCC1,27.9%
12,CC1CN(C(=O)COc2ccc(C(C)C)cc2Br)CC(C)O1 (centres undefined),-0.26%
13,Clc1ccc(CN2CCc3nnc(C4CCCO4)n3CC2)cc1 (centres undefined),9.36%
14,C=CCOc1ccc(C2Nc3ccccc3-c3nnc(SC)nc3O2)cc1 (centres undefined),3.95%
15,COc1ccc(C(=O)N2CCN(Cc3cc(OC)c(OC)cc3OC)CC2)cc1,-7.92%
16,CCOc1cc2c(cc1/C=C1/NC(=O)N(CC(=O)Nc3ccccc3C)C1=O)OCO2,12.6%
17,O=C(NN1CCOCC1)c1cccc(F)c1,0.76%
18,CN1CCN(c2nccnc2-c2cccc(C(=O)NCCO)c2)CC1,4.98%
19,CC(C)CCCN1CCC(N2CCN(Cc3ccc4c(c3)OCO4)CC2)CCC1=O (centres undefined),-10.8%
20,O=C(Cc1cccs1)N/N=C\c1ccc(Cl)c(Cl)c1,-9.59%
21,CC(C)(C)NCCOCCOc1ccc(Cl)c(Cl)c1,73.1% (active)
22,O=C(c1cccc(Cl)c1)N1CCN(Cc2cccnc2)CC1,59.4% (active)
